An excerpt weighted towards active compounds, which were near 0.84% of everything screened.
SRC3 inh: human NCOA3 inhibition | HEK293 GAL4-SRC3 luciferase reporter, luminescence | inhibition, % at 3.6 µM | actives 0.17% (n = 360,000);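 active = inhibition above a per-campaign cutoff, the mean of all compounds plus 3 SD, cut at about 60% in these data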;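 also: higher means less SRC3-driven luciferase light from the GAL4 reporter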
NR5A2 inv ag: NR5A2 inverse agonism in reporter assay. HEK293T StAR-luciferase reporter, LRH-1 transfected, 24 h. inhibition, % at 3.6 µM. actives 0.13% (n = 360,000). AID 602396;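 active = inhibition above the mean inhibition of all tested compounds plus 3 SD, cut at about 73% in these data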
NCOA1 inh: human NCOA1 inhibition | AID 588354 | inhibition, % at 3.6 µM | actives 0.12% (n = 360,000) | HEK293 GAL4-SRC1 luciferase reporter, luminescence | Q15788;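 active = inhibition above the campaign mean plus 3 SD, with each screening campaign given its own cutoff, cut at about 60% in these data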
NCOA2 inhibitor: human SRC2 (NCOA2) inhibition; Q15596; HEK293 GAL4-SRC2 luciferase reporter, luminescence; inhibition, % at 9 µM; actives 0.17% (n = 370,000);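 active = inhibition above the mean inhibition of all tested compounds plus 3 SD, set per campaign, cut at about 52% in these data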
NR2F2 inh: blocks human COUP-TFII nuclear receptor | P24468 | HEK293T NGFI-A luciferase reporter, luminescence | inhibition, % at 8.6 µM | actives 0.7% (n = 370,000) | AID 686940;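 active = inhibition above a per-plate cutoff, mean inhibition of test wells between control levels plus 3 SD, cut at about 38% in these data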;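 also: cells cotransfected with COUP-TFII expression vector driving the NGFI-A reporter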
Target sequence (P24468 whole entry, looked up): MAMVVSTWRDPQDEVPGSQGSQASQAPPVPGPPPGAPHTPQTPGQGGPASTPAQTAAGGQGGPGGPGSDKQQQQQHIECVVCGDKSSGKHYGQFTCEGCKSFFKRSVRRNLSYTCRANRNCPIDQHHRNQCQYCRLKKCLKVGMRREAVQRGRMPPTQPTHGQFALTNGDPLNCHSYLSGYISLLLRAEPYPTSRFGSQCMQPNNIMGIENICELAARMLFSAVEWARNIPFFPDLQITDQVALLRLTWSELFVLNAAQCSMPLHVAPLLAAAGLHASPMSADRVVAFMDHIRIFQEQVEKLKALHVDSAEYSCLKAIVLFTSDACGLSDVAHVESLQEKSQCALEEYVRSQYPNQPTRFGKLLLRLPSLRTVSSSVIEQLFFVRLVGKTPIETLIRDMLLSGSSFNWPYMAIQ
Large screens that a line does not name were inactive; ! = a repeat was not active.

CC1=CC(C)(C)Nc2ccc(OC(=O)c3ccco3)cc21	NCOA2 inhibitor 55
COc1cccc(/C=N/NC(=O)c2c(C)nc3ccc(Cl)cn23)c1O	SRC3 inh 78, NR5A2 inv ag 90
CC(=O)Nc1ccc(C(=O)Nc2cccc(S(=O)(=O)N(C)c3ccccc3)c2)cc1	none
COCc1cc(N2CCN(C(=O)OC(C)(C)C)C[C@H]2C)ccc1N1CCN(Cc2ccccc2)[C@H](C)C1	none (no result: SRC3 inh, NR5A2 inv ag, NCOA1 inh)
COC(=O)c1ccc(S(=O)(=O)N2CCC(NC(=O)Cc3cccc(C)c3)CC2)cc1	none (no result: SRC3 inh, NR5A2 inv ag, NCOA1 inh)
Cc1ccc(C(=O)N/N=C/c2c(O)ccc3ccccc23)cn1	SRC3 inh 74, NR5A2 inv ag 87, NCOA1 inh 68
Cc1occc1C(=O)N/N=C/c1c(O)ccc2ccccc12	none
CCCCn1c(CCl)nc2cc(S(=O)(=O)N3CCOCC3)ccc21	NCOA2 inhibitor 63
O=C(COc1ccc(Br)cc1)Nc1ccncc1	none
N#CC(c1ccc(Cl)cc1)c1ccc2c(C(F)(F)F)cc(C(F)(F)F)nc2n1 (centres undefined)	SRC3 inh 76, NCOA1 inh 66, NR2F2 inh 58
NCC(=O)Nc1ccc(Cl)cc1C(=O)c1ccc[nH]1	NCOA2 inhibitor 56
CCCCCCCC/C=C\CCCCCCCC(=O)NCCO	none
C#CCOCCOCCOCCNc1nc(N2CCOCC2)nc(N2CCN(C(=O)[C@H](CCC(=O)O)n3cc(C(N)CO)nn3)CC2)n1 (some centres undefined)	none (no result: SRC3 inh, NR5A2 inv ag, NCOA1 inh, NCOA2 inhibitor)
COc1ccc(N2CCN(CCCNC(=O)COc3ccc(F)cc3)CC2)cc1	none (no result: SRC3 inh, NR5A2 inv ag, NCOA1 inh)
Cc1cc(C(=O)CSc2nnc(N)s2)c(C)n1Cc1cccs1	none
Oc1ccccc1N=Nc1nc(-c2ccccc2)c(-c2ccccc2)[nH]1	SRC3 inh 87, NR5A2 inv ag 98, NCOA1 inh 74
COc1ccc2c(n1)Sc1nc3ccccc3nc1N2	NCOA2 inhibitor 65
O=C(NCCc1ccccc1)c1ccc(Sc2ccccc2Cl)c([N+](=O)[O-])c1	none (no result: SRC3 inh, NR5A2 inv ag, NCOA1 inh)
CC1CN(S(=O)(=O)c2ccc(C(=O)NCCCn3ccnc3)cc2)CC(C)O1 (centres undefined)	NCOA1 inh 62
COC(=O)[C@]12C[C@H](CC(=O)NCCCN3CCCC3=O)C(=O)N(Cc3cccc4ccccc34)C1=C[C@H](COCc1ccccc1)O[C@@H]2C	none (no result: SRC3 inh, NR5A2 inv ag, NCOA1 inh)
Oc1ccc(N=Nc2ccc3c(c2)OCCO3)c2ncccc12	NCOA2 inhibitor 57
Cn1c(SCC(=O)N2CCN(c3ccccc3)CC2)nnc1-c1c[nH]c2ccccc12	none
Cc1ccc2nc(C)c3c(c2c1)OC(C(C)(Cl)Br)C3 (centres undefined)	none
COc1cc(-c2coc3c(C(=O)NCc4ccc(N(C)C)cc4)cccc23)ccc1O	none
CC(=O)n1cc(N(C(=O)CCl)c2ccc(C)cc2)c2ccccc21	NCOA2 inhibitor 61
CCCCCCCCCn1c2c(c(=N)c3c1CCC3)CCC2	SRC3 inh 81, NR5A2 inv ag 97, NCOA1 inh 71 (no result: NCOA2 inhibitor, NR2F2 inh)
O=C(NCc1ccccc1Cl)C1CCCN(c2ncccn2)C1 (centres undefined)	none (no result: SRC3 inh, NR5A2 inv ag, NCOA1 inh)
Clc1ccc(-c2csc(=Nc3cccnc3)n2CCCn2ccnc2)cc1Cl	NCOA2 inhibitor 57
Cn1nccc1C(=O)N/N=C/c1c(O)ccc2ccccc12	SRC3 inh 73, NR5A2 inv ag 90, NCOA1 inh 68
Cc1cc(OCC(=O)Nc2ccncc2)ccc1Cl	none
CC(=O)n1cc(N(C(=O)CCl)c2ccc([N+](=O)[O-])cc2)c2ccccc21	NCOA2 inhibitor 56
Cc1cc(C(=O)Nc2ccc(CC(=O)O)cc2)c(C)o1	NCOA2 inhibitor 55
COc1cccc(/C=C2/SC(=S)N(CCCC(=O)Nc3ccc(O)cc3)C2=O)c1	NCOA2 inhibitor 53
C/C(=N\NC(=O)Cc1cccs1)c1ccco1	none (no result: SRC3 inh, NR5A2 inv ag, NCOA1 inh)
CN(Cc1cnc2nc(N)nc(N)c2n1)c1ccc(C(=O)NC(CCC(=O)O)C(=O)O)cc1C(F)(F)F (centres undefined)	SRC3 inh 73, NCOA1 inh 67
CN(Cc1cnc2nc(N)nc(N)c2n1)c1ccc(C(=O)N[C@@H](CCC(=O)O)C(=O)O)cc1	NCOA1 inh 68!
O=C(C1=C[C@H](c2ccccc2)C[C@H](OCCCCO)O1)N1CCN(Cc2ccccc2)CC1	none
C=C1C(=O)C2=CC1CCC(=O)C1(C)CCC(OC(C)=O)C(C)(C)C1CC2O (centres undefined)	SRC3 inh 64
Cc1ccc(OCC(=O)c2cc(C)n(CC(F)(F)F)c2C)c([N+](=O)[O-])n1	none
CCc1ccc(C2=NNC(=Nc3cccc(S(=O)(=O)N(C)C)c3)SC2)cc1	NR2F2 inh 41
CC(=O)N1CCN(C(=O)CSc2nc3cccnc3n2C)CC1	none (no result: SRC3 inh, NR5A2 inv ag, NCOA1 inh)
COc1c2c(cc3c1c(=O)c1ccccc1n3C)OCO2	none (no result: SRC3 inh, NR5A2 inv ag, NCOA1 inh)
C(#CC1=CCCCC1)CNCC1CC1	none (no result: SRC3 inh, NR5A2 inv ag, NCOA1 inh)
O=C1CCC[C@H]2C[C@H](NCc3ccc(Cl)c(C(F)(F)F)c3)CC[C@]23CCCN13	none (no result: SRC3 inh, NR5A2 inv ag, NCOA1 inh, NCOA2 inhibitor)
O=C(O)c1ccc(N/N=C/c2ccc3c(c2)OCO3)cc1	NCOA2 inhibitor 56
Cc1cc(C(=O)COc2cccnc2[N+](=O)[O-])c(C)n1-c1ccccc1	SRC3 inh 66, NCOA1 inh 69
O=C(Nc1sc2c(c1C(=O)NCCCO)CCCC2)c1ccccc1	NCOA1 inh 86
O=C(NC1CCCCN(Cc2ccc(Cl)cc2)C1=O)c1cc(-c2ccccc2)no1 (centres undefined)	none (no result: SRC3 inh, NR5A2 inv ag, NCOA1 inh)
Cc1cccc(-c2nnc3n2N=C(c2ccccc2)CS3)c1	none
N=c1c2c(-c3ccccc3)c(-c3ccccc3)n(Cc3ccco3)c2ncn1CCO	SRC3 inh 63
Clc1ccc(SCNc2ccccc2Cl)cc1	NR2F2 inh 39
C=CCN=C1NN=C(c2cc(C)n(CC=C)c2C)CS1	SRC3 inh 70, NCOA1 inh 71, NCOA2 inhibitor 58, NR2F2 inh 77
C[C@@H]1N[C@H]2N(C1=O)c1ccccc1[C@@]21C[C@@H]2C(=O)N[C@](C)(O1)c1nc3ccccc3c(=O)n12	none (no result: SRC3 inh, NR5A2 inv ag, NCOA1 inh)
CC[C@@H](C(=O)[C@@H](C)[C@@H](O)[C@H](C)[C@@H]1O[C@@H]([C@@H](CC)C(=O)O)CC[C@@H]1C)[C@H]1O[C@]2(C=C[C@@H](O)[C@]3(CC[C@@](C)([C@H]4CC[C@](O)(CC)[C@H](C)O4)O3)O2)[C@H](C)C[C@@H]1C	SRC3 inh 62, NR5A2 inv ag 86, NR2F2 inh 45
O=C(OCc1ccccc1)c1ccc(NCc2cc(O)ccc2O)cc1	NCOA2 inhibitor 83, NR2F2 inh 56
O=C(OCc1cn(Cc2ccccc2Cl)nn1)N1CCOCC1	none (no result: SRC3 inh, NR5A2 inv ag, NCOA1 inh)
CC(=O)c1ccc([C@H](O)[C@H](C)C(=O)N(C)c2ccccc2)cc1	none (no result: SRC3 inh, NR5A2 inv ag, NCOA1 inh)

Source: PubChem BioAssay
